# In the library only some 5.8% were active in any assay of this set; here they are far more common.
# KB-3-1 cytotox: KB-3-1 parental cell cytotoxicity. KB-3-1 viability, CellTiter-Glo ATP luminescence, 72 h. Potency, µM (titrated, usually from 46.1 µM), actives largely listed as cytotoxic. hit rate 1.4% among 400,000. AID 1347075; further: on the % scale 0 is the no-effect control and ±100 the full control effect; nearly all actives have a fitted effect of over 60% in size
#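 Parental KB-3-1 adenocarcinoma cells in phenol-red-free DMEM with 10% FBS were pin-treated with compounds at several concentrations, incubated 72 h at 37 °C, and viability read by CellTiter-Glo luminescence; concentration-effect curves were fitted after normalization.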
# PINK1 modulator: PINK1 expression modulation; PINK1 immunofluorescence, high-content cytometry, 24 h; Potency, µM (highest dose often 76.6 µM), for inactives: at the highest dose activation (PINK1 increase), hits mostly activators; hit rate 0.2% among 410,000; active means well fitted activation curve with a large enough effect; inconclusive means small, poorly fitted or top-dose-only effect; cell line not stated here; further: % of control where 0% means no effect; nearly all actives have a fitted effect of over 65% in size
#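 PINK1 protein level read as immunofluorescence by microplate cytometer in a fixed, stained stable cell line after 24 h exposure to five compound concentrations, with CCCP as control.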
# SW480 rereplic: induces DNA re-replication in SW480 colon adenocarcinoma cells | SW480 DNA re-replication, Hoechst DNA content imaging, 48 h | Potency, µM (highest dose often 46.1 µM), for the others: top-dose re-replication activation, hits mostly activators | hit rate 1.8% among 340,000; further: % of control where 0% means no effect; nearly all actives have a fitted effect of over 55% in size
#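 Readout is total intensity of Hoechst-stained nuclei, excited at 405 nm and collected at 500-530 nm. Compound treatment lasted 48 hr at 37 C in 5% CO2 before staining.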
# MCF10A rereplic: inducers of DNA re-replication in MCF 10A breast cells; Potency, µM (top dose mostly 46.1 µM), for the others: top-dose activity, positive = re-replication, hits mostly activators; MCF 10A DNA re-replication, Hoechst nuclear intensity, 48 h; AID 624296; hit rate 2.9% among 350,000; further: % of control where 0% means no effect; nearly all actives have a fitted effect of over 50% in size
# KB-V1 MDR tox: KB-V1 MDR subline cytotoxicity; Potency, µM (series often up to 46.1 µM), most hits filed as cytotoxic; AID 1347076; KB-V1 MDR cells viability, CellTiter-Glo, 72 h; hit rate 3.4% among 400,000; further: on the % scale 0 is the no-effect control and ±100 the full control effect; nearly all actives have a fitted effect of over 60% in size
#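 qHTS viability screen in drug-selected KB-V1 MDR cells: 72 h compound treatment at 37 degrees C, ATP luminescence end point.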
# 12-LOX inh: blocks human arachidonate 12S-lipoxygenase. hit rate 1.1% among 580,000. Potency, µM (highest dose often 108 µM), for the others: at the top dose activity change, negative = inhibition, hits mostly inhibitors. P18054. purified 12hLO, xylenol orange hydroperoxide absorbance; further: on the % scale 0 is the no-effect control and ±100 the full control effect
# Target sequence (P18054 whole entry, looked up): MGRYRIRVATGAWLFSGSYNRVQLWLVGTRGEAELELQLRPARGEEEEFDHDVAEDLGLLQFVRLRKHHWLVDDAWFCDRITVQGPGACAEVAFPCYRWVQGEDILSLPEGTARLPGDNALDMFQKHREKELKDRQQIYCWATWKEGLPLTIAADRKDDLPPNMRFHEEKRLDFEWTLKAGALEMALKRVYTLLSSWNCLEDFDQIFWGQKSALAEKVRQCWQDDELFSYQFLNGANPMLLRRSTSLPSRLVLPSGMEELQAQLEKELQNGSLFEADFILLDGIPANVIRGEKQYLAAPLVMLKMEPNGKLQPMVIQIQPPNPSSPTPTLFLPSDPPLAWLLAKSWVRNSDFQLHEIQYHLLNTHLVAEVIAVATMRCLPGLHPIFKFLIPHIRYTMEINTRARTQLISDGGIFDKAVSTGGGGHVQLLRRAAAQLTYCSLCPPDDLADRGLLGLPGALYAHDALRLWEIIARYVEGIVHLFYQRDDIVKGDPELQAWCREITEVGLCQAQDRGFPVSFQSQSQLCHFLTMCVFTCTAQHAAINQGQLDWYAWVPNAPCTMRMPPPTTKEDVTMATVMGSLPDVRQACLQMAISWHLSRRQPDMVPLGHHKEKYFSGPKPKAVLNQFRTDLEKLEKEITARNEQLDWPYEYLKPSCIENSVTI
#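 Purified human 12hLO (150 nM final) in 25 mM Hepes, 0.01% Triton X-100, pH 7.0 was preincubated 15 min at room temperature with compound. Then 40 uM arachidonic acid was added, 30 min. Hydroperoxide was read by Fe-XO absorbance ratio 573/405 nm.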
# Active calls of the source: *; i = inactive; ? = inconclusive; nt = no result shown; ! = not confirmed by another sample; [ ] = remark or other dose. Unless noted, the call rests on the fitted dose curve; in most records, active means well fitted curve in the direction sought with a large enough effect; inconclusive means small, poorly fitted or top-dose-only effect, or another doubt; inactive means no such curve, though single readings can be large; an effect the other way counts as inactive or inconclusive. Potency means the concentration at half of the fitted maximal effect.
SMILES,KB-3-1 cytotox,PINK1 modulator,SW480 rereplic,MCF10A rereplic,KB-V1 MDR tox,12-LOX inh
Cc1ccc2nc(-c3ccc(-c4cccc(Cl)c4)cc3)c(NCc3ccccc3)n2c1,i,8%,0.33µM*,?,i,-27%
Cc1ccc(C(=O)Nc2nnc(-c3ccncc3)o2)cc1,i,3%,1%,3%,i,1%
O=C(Nc1c(Cl)cccc1Cl)C1CC1(c1ccccc1)c1ccccc1 (stereo unspecified),nt,nt,nt,nt,nt,-5%
CCOC(=O)N1CCN(C(=O)C(CC)c2ccccc2)CC1 (stereo unspecified),i,2%,-89%,7%,12µM*,-5%
Cn1c(=O)[nH]c(=O)c2c1nc(N1CCCC1)n2CCCSc1nnnn1-c1ccccc1,i,-1%,9%,?,6.5µM*,-20%
O=C1C2C(c3ccccc3)C=CC(c3ccccc3)C2C(=O)N1CCO (stereo unspecified),i,nt,-2%,-3%,i,15%
O=C(NCc1cccs1)c1cc(-c2cccs2)on1,i,1%[38.3 µM],-4%,5%,i,11%
Cc1ccc(Cc2nnc3n(-c4ccccc4)nc(C(=O)c4ccccc4)n3c2=O)cc1,?,-1%,18µM*,16µM*,8.2µM*,0%
Clc1cccc(-c2ccc(/C=N/n3cnnc3)o2)c1Cl,6.5µM*,-2%,-3%,1%,1.6µM*,144%
CCn1nc(C)c(CNC(=O)[C@@H]2C[C@@H](O)CN2C2CCN(C(=O)c3cccc(OC)c3)CC2)c1C,nt,nt,nt,nt,nt,22%
O=C1Nc2c(Cl)cc(Cl)cc2C12Nc1ccccc1S2 (stereo unspecified),nt,nt,nt,nt,nt,35µM*
CN1C(=O)[C@@](O)(CC(=O)c2ccccc2)c2cc(Br)ccc21,?,nt,nt,nt,i,0%
CCCCCC[N+](C)(C)CCSSCC[N+](C)(C)CCCCCC,i,0%,-4%,6%,i,126%
COc1ccc2cc(C(=O)NCc3ccccc3CN3CCCC3)c(C)nc2c1,nt,nt,nt,nt,nt,-1%
Cn1c(=O)c2c(nc(CN3CCc4ccccc4C3)n2Cc2ccccc2)n(C)c1=O,12µM*,0%,-1%,?,i,?
Oc1c(CNc2ccccc2)cc(COCc2ccccc2)c2cccnc12,i,1%,0.46µM*,8%,i,-55%
CCCCN1CCN(c2nc3c(c(=O)[nH]c(=O)n3C)n2Cc2ccccc2F)CC1,nt,nt,nt,nt,nt,9%
CCc1ccc2oc(-c3ccc(OC)cc3)cc(=Nc3cccc(C(=O)O)c3)c2c1,i,-2%,25%,23µM*,i,?
COc1ccccc1CN1CCOCC2(C1)CN([S+](=O)([O-])c1ccccc1)C2,nt,nt,nt,nt,nt,4%[176 µM]
Cc1cccc(CS(=O)(=O)C(C)C(=O)N(C)Cc2cccc(F)c2)c1 (stereo unspecified),nt,nt,nt,nt,nt,-5%
Cc1ccc(S(=O)(=O)N2CCN(C(=O)CNc3ccc(C)cc3Br)CC2)cc1,nt,nt,nt,nt,nt,-55%
Cc1ccnc(NC(=O)c2ccc3c(c2)OCO3)c1,16µM*,-2%,-19%,0%,18µM*,0%
COc1cccc(C(=O)NC[C@@H]2CC[C@H]3C[C@@H]2C3(C)C)c1,nt,nt,nt,nt,nt,-4%[176 µM]
COc1ccc(CC(=O)Nc2ncc([N+](=O)[O-])s2)cc1OC,?,1%,1%,-3%,i,35µM*
O=C(NC(=S)N1CCOCC1)c1ccc([N+](=O)[O-])cc1,i,0%,0.65µM*,-98%,i,-5%
SMILES,KB-3-1 cytotox,PINK1 modulator,SW480 rereplic,MCF10A rereplic,KB-V1 MDR tox,12-LOX inh
COc1cccc(C(c2c(C)[nH]n(-c3ccccc3)c2=O)c2c(C)[nH]n(-c3ccccc3)c2=O)c1OC,i,10%,1%,6.5µM*,i,-25%
O=C(N/N=C/c1ccc(Br)s1)c1ccncc1,i,-2%,10µM*,?,i,-2%
CCOc1ccc(NC(=O)c2c(C)nn(-c3ccc(F)cc3)c2-n2cccc2)cc1,i,5%,nt,nt,i,?
COc1cc(C2C3=C(COC3=O)Oc3cc4c(cc32)OCO4)cc(OC)c1OC (stereo unspecified),0.58µM*,11%,0.13µM*,0.23µM*,0.1µM*!,-17%
Cc1cccc(N2CCN(CCNC(=O)C3COc4ccccc4C3)CC2)c1C (stereo unspecified),i,1%,nt,nt,i,-6%
O=C1CC(/C=C/c2ccccc2)(C(=O)NC2CCCC2)N1c1ccc(S(=O)(=O)N2CCCC2)cc1 (stereo unspecified),i,3%,12%,?,2.9µM*,0%
CN(Cc1ccc(F)cc1)C(=O)C(Cc1ccccc1)NC(=O)c1ccccc1 (stereo unspecified),i,8%,-95%,-17%,10µM*,-25%
COc1ccc(/C=N/NC(=O)c2nc(-c3ccccc3)n(-c3ccccc3)n2)c(O)c1,?,-1%,?,7.3µM*,i,7%
Cc1ccc(NS(=O)(=O)c2cc(C(=O)NCCSc3ccc(C)cc3)ccc2C)cc1,i,0%[38.3 µM],16%,26%,16µM*,-20%
CC(C(Sc1ccccc1N)c1ccccc1)[N+](=O)[O-] (stereo unspecified),12µM*,-3%,10%,?,i,?
Cc1ccc2oc(C(=O)N(Cc3cccc(Cl)c3)C3CCS(=O)(=O)C3)cc(=O)c2c1 (stereo unspecified),nt,nt,nt,nt,nt,-1%
COc1ccc(N(CC(=O)Nc2ccc(OC)cc2OC)S(=O)(=O)c2ccccc2)cc1,i,2%,?,?,?,3%
F[C@@H]1CN(C2CCC2)C[C@@H]1OCc1nc2ccccc2o1,nt,nt,nt,nt,nt,12%[176 µM]
COC(=O)C1(c2ccccc2)NC(c2cccs2)C2C(=O)N(c3ccccc3)C(=O)C21 (stereo unspecified),?,2%,51%,18%,23µM*,420%
Cc1ccccc1C1(O)CCN(C(=O)c2ccc(C#CC(C)(C)O)o2)C1 (stereo unspecified),nt,nt,nt,nt,nt,7%
CC(C)C(=O)N1CCCN(C)c2ccccc21,nt,nt,nt,nt,nt,-5%
CCOc1ccc(N(CC(=O)Nc2ccc(C)cc2)S(=O)(=O)c2c(C)noc2C)cc1,?,6%,1%,12%,?,-21%
O=C(N/N=C/c1cccc2ccccc12)c1n[nH]c2c1CCCC2,4.1µM*,12%,5.8µM*,?,2.6µM*,3%
O=C(/C=C/c1ccccc1)c1c[nH]c2ccccc12,i,-1%,?,-1%,i,0%
COC(=O)c1ccccc1NC(=O)N1CCCC1,i,0%[38.3 µM],1%,-4%,?,-20%

# Screens from PubChem.
